# Measured values published in PubChem BioAssay (NCATS).
# Results filed as inconclusive are left out. Values without a mark were called inactive. Calls come from the whole dose curve; as a rule, active = well fitted activation curve with a large enough effect in the signal ratio, with a control signal flat (not every such curve was filed as active); inconclusive = small, poorly fitted or top-dose-only effect, or effect the other way, or a change in a side signal; inactive = flat fitted curve, though single readings scatter; the % refers to the signal ratio.
# Experiment: qHTS Assay for Identification of Small Molecule Agonists for Hypoxia Response Element Signaling Pathway (AID 914); note: % of control where 0% means no effect
# Conditions: ME-180 (cervical carcinoma) HRE-bla reporter, beta-lactamase ratio, CoCl2, 17 h; activation: active compounds read high
# In short: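 In Opti-MEM containing 0.5% dialyzed FBS and 10 mM HEPES, ME-180 HRE-bla cells received a compound titration and EC50 CoCl2. They were incubated 17 hours, then CCF4-loaded 2.5 hours at room temperature before ratio reading.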
compound,measurement,value
Cc1c(S(=O)(=O)O)ccc(N=Nc2c(O)c(C(=O)O)cc3ccccc23)c1Cl,activation,-17.8%
